Laboratory results from PubChem BioAssay (NCATS).
Inconclusive results are not listed. Unmarked numbers belong to inactive results. The call rests on the fitted dose curve; in most records, active means well fitted cell-killing curve with a large enough effect; inconclusive means small, poorly fitted or top-dose-only effect; inactive means flat fitted curve, though single readings scatter.

Experiment: Cell Viability - LYMP2-015 (AID 971);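 further: cells exposed to compound for 24 h; 0% = DMSO only and full effect = 92 µM tetraoctylammonium bromide; nearly all actives have a fitted effect of over 55% in size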
Conditions: LYMP2-015 lymphoblastoid cell viability; series mostly up to 92.2 µM; activity change, negative = lower viability: at the top concentration
Text: NIH Chemical Genomics Center [NCGC]
NIH Molecular Libraries Screening Centers Network [MLSCN]
National Institutes of Environmental Health Sciences [NIEHS]
National Toxicology Program [NTP]
We have developed a 1536-well cell-based assay for quantitative high throughput screening (qHTS) against a number of cell lines to determine in vitro cytotoxicity of small molecules. This particular assay uses a human lymphoblastoid cell line (LYMP2-015) purchased from Coriell Institute for Medical Research.
NCGC Assay Protocol Summary:
The CellTiter-Glo luminescent cell viability assay (Promega) is a homogeneous method to measure the number of viable cells in culture. The end point readout of this assay is based on quantitation of intracellular ATP, an indicator of metabolic activity, using the luciferase reaction. Luciferase catalyzes the oxidation of beetle Luciferin to oxyluciferin and light in the presence of ATP. The luminescent signal is proportional to amount of ATP present.
Using the CellTiter-Glo luminescent cell viability assay, the amount of cellular ATP was measured in the lymphoblastoid cell line with complete culture medium following compound treatment for 24 hours. The assay was performed in opaque white Kalypsys 1536-well plates. In the screen, tetraoctylammonium bromide was used as positive control. Library compounds were measured for their ability to cause acute toxicity in the cell line, as reflected by a decrease in intracellular ATP levels, in a concentration-dependent manner. […] AC50 values were determined from concentration-response data modeled with the standard Hill equation.
qHTS protocol for CellTiter Glo lymphoblastoid cellular assay
[Step] [Parameter] [Value] [Description]
1. Reagent; 5 uL; 2500 lymphoblastoid cells/well
2. Time; 5 hr; 37 C incubation
4. Controls; 23 nL; Tetraoctylammonium bromide 6.4pM to 92 uM
5. Time; 24 hr; 37 C incubation
6. Reagent; 5 uL; CellTiter Glo reagent
7. Time; 30 min; Room Temperature
8. Detection; Luminescence; Viewlux plate reader
Keywords: cell viability, cytotoxicity, lymphoblastoid cell line, luminescence, NTPHTS, NTPHTS_NCGC, NIEHS, DSSTox, MLSMR, MLSCN, NIH Roadmap, qHTS, NCGC

Row | SMILES | activity change, negative = lower viability [%]
1 | c1ccc(OCC2CO2)cc1 (stereo not given) | 5.36
2 | C=C(Cl)CCl | -5.54
3 | ClCc1ccccn1 | -15.5
4 | Cc1cccc(N)c1C | -25.5
5 | C/C=C/C=O | -7.13
6 | CCCCOCC1CO1 (stereo not given) | -3.34
7 | ClCC(Br)CBr (stereo not given) | 0.103
8 | CCC(Cl)[N+](=O)[O-] (stereo not given) | -12.8
9 | c1ccc2c(c1)CCNC2 | -3.78
10 | CN(C)N=O | -7.59
11 | O=NN1CCCCC1 | -9.44
12 | Cc1cc(-c2cc(C)c(N)c(C)c2)cc(C)c1N | -3.46
13 | C=C(Cl)CSC(=S)N(CC)CC | -38.1
14 | Cc1ccc(N)cc1Cl | -14.7
15 | Oc1cccc(Cl)c1Cl | -0.776
16 | CC(=O)NNc1ccccc1 | 8.12
17 | S=c1[nH]c2ccccc2[nH]1 | -1.15
18 | CCOC(=O)CC(SP(=O)(OC)OC)C(=O)OCC (stereo not given) | -10.1
19 | CC(Cl)(Cl)Cl | 3.74
20 | O=C(O)C(Cl)(Cl)Br | -7.22

Row | SMILES | activity change, negative = lower viability [%]
21 | CCOP(=S)(OCC)SCCSCC | -5
22 | Oc1ccc(Cl)c(Cl)c1Cl | -0.113
23 | Nc1ccc(-c2ccc(N)c(Cl)c2)cc1Cl | -28.9
24 | Cc1cc(C)cc(OP(=O)(Oc2cc(C)cc(C)c2)Oc2cc(C)cc(C)c2)c1 | -20.3
25 | CC(C)OS(C)(=O)=O | -8.43
26 | C(CCOCC1CO1)COCC1CO1 (stereo not given) | -20.2
27 | Clc1cc(Cl)c(Cl)c(Cl)c1 | 0.188
28 | c1ccoc1 | 1.09
29 | CC(C)(Cl)Cl | -18.6
30 | C=CC(=O)OCC(C)C | -10.4
31 | NC1CCC(CC2CCC(N)CC2)CC1 (stereo not given) | -12.7
32 | C=CCO | -21.5
33 | O=C(O)C(Cl)Br (stereo not given) | -7.65
34 | Cc1ccc2c(C)cccc2c1 | -14.8
35 | CN(C)C(=O)Cl | -11.1
36 | c1ccc(Nc2ccc(Nc3ccccc3)cc2)cc1 | -17.7
37 | CC(C)CC(C)N (stereo not given) | -18.9
38 | ClCc1ccccc1 | -5.81
39 | COc1cc(-c2ccc(N)c(OC)c2)ccc1N | -15.9
40 | Nc1c(Br)cc([N+](=O)[O-])cc1[N+](=O)[O-] | -26.3
